The record followed here is the antibiotic and cytotoxicity screens of Wong et al. (2023).

Structures are written as SMILES. About 500 (1.3%) of roughly 39,000 compounds were called active. The sample as a whole holds a higher share of actives than the screen did.

The test system of the assay is S. aureus RN4220. The experiment in a line: growth inhibition call (relative growth <= 0.2). To be noted: 50 µM.
In the case of `Cc1ccc(S(=O)(=O)N(C)C[C@H]2Oc3c(NC(=O)C4CC4)cccc3C(=O)N([C@@H](C)CO)C[C@@H]2C)cc1`, the growth inhibition call is “inactive”. Next, `CC1CCc2c(N3CCC(O)CC3)c(F)cc3c(=O)c(C(=O)O)cn1c23` (centres undefined): “inactive”. The same measure for `Cc1cccnc1[C@H](c1ccc(F)cc1)N(C)C(=O)C1CCN(CCOc2ccc(Cl)cc2Cl)CC1`: “active”; for `C[C@@H]1CN([C@@H](C)CO)C(=O)c2cc(NC(=O)Nc3cccc4ccccc34)ccc2O[C@@H]1CN(C)Cc1ccc(C(F)(F)F)cc1`: “inactive”.

Take `COc1cccc(NC(=O)N[C@@H]2C=C[C@H](CC(=O)N3CCOCC3)O[C@H]2CO)c1`: the growth inhibition call was “inactive”. As to `COc1ccc(NC(=O)Nc2cccc3c2O[C@H](CN(C)Cc2ccc(-c4ccccc4)cc2)[C@H](C)CN([C@H](C)CO)C3=O)cc1`, the growth inhibition call was “inactive”. In the case of `C[C@@H]1CCCCO[C@H](CN(C)Cc2ccc(C(F)(F)F)cc2)[C@@H](C)CN([C@@H](C)CO)C(=O)c2cc(NS(=O)(=O)c3ccc(Cl)cc3)ccc2O1`, the growth inhibition call was “inactive”. Take `CN(C)CCN1C[C@@H]2CN(C(=O)c3cnc[nH]3)C[C@H]2C1=O`: the growth inhibition call was “inactive”.

As for `O=c1cc(CN2CC[C@H](N3CCOCC3)[C@H](CCCO)C2)nc2c(O)cccn12`, the growth inhibition call was “inactive”. `C[C@@H]1CN([C@H](C)CO)C(=O)Cc2cc(NC(=O)Nc3ccc(C(F)(F)F)cc3)ccc2O[C@@H]1CN(C)C(=O)Nc1cccc2ccccc12`: the growth inhibition call was “inactive”. Next, `O=C(NO)c1cn(-c2ccc(C[C@H]3C(=O)O[C@@H](Cc4ccccc4)[C@H]4C=C(/C=C/C5CC5)CN43)cc2)nn1`: “inactive”; `O=C(O)c1cn(C2CC2)c2cc(N3CCC(O)(COc4ccc(N5C[C@H](CO)OC5=O)cc4F)CC3)c(F)cc2c1=O`: “inactive”. Turning to `CC(C)NC(=O)Nc1ccc2c(c1)C(=O)N([C@H](C)CO)C[C@H](C)[C@H](CN(C)Cc1ccc(C(=O)O)cc1)O2`, the growth inhibition call is “inactive”.

For the compound `C[C@@H]1CCCCO[C@@H](CN(C)S(=O)(=O)c2ccc(Cl)cc2)[C@H](C)CN([C@H](C)CO)C(=O)c2cc(NS(=O)(=O)c3ccccc3)ccc2O1`, the growth inhibition call was “inactive”. In the case of `CO[C@@H](CN(C)C(=O)Nc1ccc(C(F)(F)F)cc1)[C@H](C)CN(Cc1ccccc1Cl)[C@H](C)CO`, the growth inhibition call was “inactive”.

As to `Cc1noc(C)c1S(=O)(=O)Nc1ccc2c(c1)C(=O)N([C@@H](C)CO)C[C@H](C)[C@@H](CN(C)S(=O)(=O)c1ccc(Cl)cc1)O2`, the growth inhibition call is “inactive”. Turning to `COc1ccc2c3c(n(c2c1)C)[C@@H](CO)N(C[C@]13CCN(CC1)C(=O)c1ccccc1F)C(=O)Nc1ccccc1F`, the growth inhibition call was “inactive”.

With `CN1CCN(c2c(F)cc3c(=O)c(C(=O)O)cn(CCF)c3c2F)CC1`, the growth inhibition call is “active”. `C[C@H](CO)N1C[C@H](C)[C@@H](CN(C)S(=O)(=O)c2cn(C)cn2)Oc2ccc(NC(=O)C3CC3)cc2C1=O`: the growth inhibition call was “inactive”. Turning to `CCCCCCCCCC(=O)N[C@@H](Cc1c[nH]c2ccccc12)C(=O)N[C@H](CC(N)=O)C(=O)N[C@@H](CC(=O)O)C(=O)N[C@@H]1C(=O)NCC(=O)N[C@@H](CCCN)C(=O)N[C@@H](CC(=O)O)C(=O)N[C@H](C)C(=O)N[C@@H](CC(=O)O)C(=O)NCC(=O)N[C@H](CO)C(=O)N[C@@H]([C@H](C)CC(=O)O)C(=O)N[C@@H](CC(=O)c2ccccc2N)C(=O)O[C@@H]1C`, the growth inhibition call was “active”. Next, `CC(=O)C1C(=O)C=C(C)OC1=O` (centres undefined): “inactive”; `COC(=O)C1=CC(CCCO)=C[C@@H](c2ccc(CN3CCCC3)cc2)N(Cc2sc3ccccc3c2Cl)C=C1C(=O)OC`: “inactive”. With `COc1ccc([C@@H](NC(=O)C2CCN(CCOc3ccc(Cl)cc3Cl)CC2)c2ccccn2)cc1`, the growth inhibition call was “inactive”.

Take `O=C(O)CN(CCN(CC(=O)O)CC(=O)O)CC(=O)O`: the growth inhibition call is “inactive”. On to `COc1ccc(S(=O)(=O)N(C)C[C@@H]2OCc3cnnn3CCCC(=O)N([C@@H](C)CO)C[C@H]2C)cc1`, for which the growth inhibition call was “inactive”. As for `COc1cccc(OC)c1C(=O)NCCCO`, the growth inhibition call was “inactive”. On to `COc1ccccc1CNC(=O)C[C@@H]1CC[C@@H]2[C@H](COC[C@@H](O)CN2C(=O)Nc2ccc(Cl)cc2)O1`, for which the growth inhibition call was “active”. The same measure for `COc1ccccc1CNC(=O)C[C@H]1CC[C@H]2[C@@H](COC[C@H](O)CN2C(=O)Nc2ccc(Cl)cc2)O1`: “active”. Turning to `C[C@@H]1CN([C@H](C)CO)C(=O)c2cccc(NS(C)(=O)=O)c2O[C@H]1CN(C)C(=O)Nc1ccc(C(F)(F)F)cc1`, the growth inhibition call was “inactive”. Next, `COc1ccc(NC(=O)Nc2cccc3c2O[C@H](CN(C)S(=O)(=O)c2cn(C)cn2)[C@@H](C)CN([C@H](C)CO)C3=O)cc1`: “inactive”; `O=C(O)c1ccnc(N2CC(O)(c3ccc(OCc4c(-c5c(Cl)cccc5Cl)noc4C4CC4)cc3Cl)C2)c1`: “inactive”; `COc1ccc(C#Cc2ccc3c(c2)[C@@]2(C(=O)N3C(=O)N[C@@H](C)c3ccccc3)[C@H](c3ccc(OCCO)cc3)N3[C@H](c4ccccc4)[C@H](c4ccccc4)OC(=O)[C@H]3[C@@H]2C(=O)O)cc1`: “inactive”. Regarding `Cc1csc2c(Cl)ncnc12`, the growth inhibition call was “inactive”. Regarding `C[C@@H]1CN([C@@H](C)CO)C(=O)c2cc(NS(=O)(=O)c3ccccc3)ccc2O[C@@H](C)CCCCO[C@@H]1CN(C)Cc1ccc2c(c1)OCO2`, the growth inhibition call is “inactive”. With `CNC[C@@H]1OCCCC[C@H](C)Oc2ccc(NC(=O)Nc3ccc(C(F)(F)F)cc3)cc2C(=O)N([C@H](C)CO)C[C@@H]1C`, the growth inhibition call is “inactive”.

On to `COc1c(N2CCNC(C)C2)c(F)cc2c(=O)c(C(=O)O)cn(C3CC3)c12` (centres undefined), for which the growth inhibition call is “active”.

Consider `CC1COc2c(C3(N)CC3)c(F)cc3c(=O)c(C(=O)O)cn1c23.CS(=O)(=O)O` (centres undefined), for which the growth inhibition call was “inactive”. As to `COCC#Cc1ccc2c(c1)O[C@H](CN(C)S(=O)(=O)c1ccc(C)cc1)[C@H](C)CN([C@@H](C)CO)S2(=O)=O`, the growth inhibition call was “inactive”. `COC(=O)c1c2oc(c1C(=O)OC)C(=O)N[C@H](Cc1ccccc1)Cn1cc(nn1)[C@@H](Cc1ccccc1)NC(=O)N[C@@H](COC(=O)NCCCCCC(=O)NO)CC2`: the growth inhibition call was “inactive”. Next, `Cc1ccc(S(=O)(=O)N(c2cccc(-n3cc(CCC(=O)NO)nn3)c2)S(=O)(=O)c2ccc(C)cc2)cc1`: “active”; `CC(C)CC#Cc1ccc2c(c1)O[C@H](CN(C)S(=O)(=O)c1ccc(F)cc1)[C@H](C)CN([C@H](C)CO)S2(=O)=O`: “inactive”. As for `CCCN(C)C[C@H]1OCCCC[C@H](C)Oc2ccc(NC(=O)CCC(F)(F)F)cc2C(=O)N([C@H](C)CO)C[C@@H]1C`, the growth inhibition call is “inactive”. For `O=C(Nc1ccccc1)c1ccccc1`, the growth inhibition call is “inactive”. Take `Cc1ccc(OCc2ccc(Cl)cc2)c(C(C)(C)C)c1`: the growth inhibition call was “inactive”.
